Source: PubChem BioAssay AID1159580 (chemical genetic matrix, 2015)
Several values for one entry are separate records, joined by “and”; a condition that tells them apart may be missing. Equal entries are not always repeated. Hit rate of the full screen: of about 5,500 compounds, about 2,000 (36%) were called active. Inconclusive results (about 18%) are left out. No stated cut-off is given here; in the data, active means normalized growth mostly below about 0.91 (no sharp cut-off); inconclusive means no clear call, values can overlap the other calls; inactive means mostly above about 0.92. This is one part of the list.

Assay: chemical genetic growth profiling, strain panel (AID 1159580);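 further: tested at 20 µM; growth read once vehicle control cultures reached saturation at 30 °C; 1 = growth at the plate median or of vehicle wells; lower values mean less growth of the strain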
Settings: S. cerevisiae deletion strains, growth OD

Measured: normalized growth

Cc1cc(O)cc(O)c1C(=O)O
inactive: locus YAL021C, strain ccr4, active compounds read low 0.972 | locus YAL026C, strain drs2, active compounds read low 1.05 | locus YAL030W, strain snc1, active compounds read low 1.02 | locus YBL061C, strain skt5, active compounds read low 1.02 | locus YBR009C, strain hhf1, active compounds read low 1.01 | locus YBR021W, strain FUR4, active compounds read low 1.02 | locus YBR023C, strain chs3, active compounds read low 1.02 | locus YBR171W, strain sec66, active compounds read low 1.02 | locus YBR229C, strain ROT2, active compounds read low 1.02 | locus YBR231C, strain swc5, active compounds read low 1 | locus YBR279W, strain paf1, active compounds read low 1.02 | locus YCL011C, strain gbp2, active compounds read low 1.01 | locus YCL016C, strain dcc1, active compounds read low 0.984 | locus YCL029C, strain bik1, active compounds read low 1 | locus YCL061C, strain MRC1, active compounds read low 1.03 | locus YCL069W, strain vba3, active compounds read low 1.01 | locus YCR088W, strain abp1, active compounds read low 1.02 | locus YDL005C, strain med2, active compounds read low 1.03 | locus YDL035C, strain GPR1, active compounds read low 1.04 | locus YDL040C, strain nat1, active compounds read low 1.02 | locus YDL074C, strain BRE1, active compounds read low 1.03 | locus YDL101C, strain DUN1, active compounds read low 1 | locus YDL134C, strain PPH21, active compounds read low 1.04 | locus YDL185W, strain tfp1, active compounds read low 0.988 | locus YDL192W, strain arf1, active compounds read low 1.04 | locus YDR001C, strain nth1, active compounds read low 1.02 | locus YDR069C, strain doa4, active compounds read low 1.03 | locus YDR101C, strain arx1, active compounds read low 1.04 | locus YDR137W, strain rgp1, active compounds read low 1.03 | locus YDR159W, strain sac3, active compounds read low 1.06 | locus YDR162C, strain NBP2, active compounds read low 1.01 | locus YDR195W, strain ref2 0.986 | locus YDR297W, strain sur2, active compounds read low 1.02 | locus YDR318W, strain mcm21, active compounds read low 1.01 | locus YDR334W, strain swr1, active compounds read low 1.02 | locus YDR335W, strain msn5, active compounds read low 1.02 | locus YDR388W, active compounds read low 1 | locus YDR392W, strain spt3, active compounds read low 0.897 | locus YDR502C, strain sam2, active compounds read low 0.997 | locus YEL003W, strain gim4, active compounds read low 1.01 | locus YEL037C, strain rad23, active compounds read low 1.01 | locus YEL061C, strain CIN8 (second series), active compounds read low 1.01 | locus YEL061C, strain CIN8, active compounds read low 1.01 | locus YER015W, strain faa2, active compounds read low 1.01 | locus YER016W, strain bim1, active compounds read low 1.02 | locus YER110C, active compounds read low 0.982 | locus YER111C, strain swi4, active compounds read low 1.01 | locus YER155C, strain BEM2 (second series), active compounds read low 1.02 | locus YER155C, strain BEM2, active compounds read low 1 | locus YER167W, strain BCK2, active compounds read low 1.01 | locus YFR010W, strain ubp6, active compounds read low 1.02 | locus YGL078C, strain dbp3, active compounds read low 0.964 | locus YGL086W, strain mad1, active compounds read low 1.01 | locus YGL167C, strain pmr1, active compounds read low 1.02 | locus YGL173C, strain kem1, active compounds read low 1.04 | locus YGL227W, strain vid30, active compounds read low 1.01 | locus YGL240W, strain doc1, active compounds read low 1.02 | locus YGL248W, strain PDE1, active compounds read low 1.03 | locus YGL253W, strain hxk2, active compounds read low 1.05 | locus YGR078C, strain PAC10, active compounds read low 1.03 | locus YGR135W, strain pre9, active compounds read low 0.96 | locus YGR252W, strain gcn5, active compounds read low 1.06 | locus YHR013C, strain ard1, active compounds read low 1.02 | locus YHR027C, strain rpn1, active compounds read low 1.01 | locus YHR030C, strain SLT2, active compounds read low 1.1 | locus YHR079C, strain IRE1 (second series), active compounds read low 1 | locus YHR079C, strain IRE1, active compounds read low 1.08 | locus YHR094C, strain hxt1, active compounds read low 1.01 | locus YHR129C, strain ARP1, active compounds read low 1.02 | locus YHR142W, strain chs7, active compounds read low 1.01 | locus YHR200W, strain rpn10, active compounds read low 1 | locus YIL066C, strain RNR3, active compounds read low 1.03 | locus YIL073C, strain SPO22, active compounds read low 1 | locus YIL125W, strain kgd1, active compounds read low 0.993 | locus YIR030C, strain dcg1, active compounds read low 1.01 | locus YJL092W, strain hpr5, active compounds read low 1.02 | locus YJL095W, strain BCK1 (second series), active compounds read low 1.02 | locus YJL095W, strain BCK1, active compounds read low 1.04 and 1.07 | locus YJL115W, strain asf1, active compounds read low 1.02 | locus YJL129C, strain trk1, active compounds read low 1.03 | locus YJL134W, strain LCB3, active compounds read low 1.01 | locus YJL154C, strain vps35, active compounds read low 1.01 | locus YJL164C, strain tpk1, active compounds read low 0.997 | locus YJL166W, strain qcr8, active compounds read low 1.03 | locus YJL168C, strain set2, active compounds read low 1.02 | locus YJL187C, strain SWE1 (second series), active compounds read low 1.01 | locus YJL187C, strain SWE1, active compounds read low 1.02
